# High-throughput results deposited in PubChem by Broad Institute.
# Only some compounds are listed: those with a hit (about 2.4% of all), similar ones and a draw of the others.
# Pf Dd2 growth – blocks growth of Plasmodium falciparum Dd2 parasites | P. falciparum Dd2 growth, SYBR Green, 72 h; stronger effect = lower value | activity change, % at 10 µM | 94,000 tested, 2.3% active | AID 1159554; in the data active = activity change below about -80%; inconclusive = no clear call, values can overlap the other calls
# C diff HTS – C. difficile growth inhibition. Clostridium difficile clinical isolate growth, OD600, 24 h; stronger effect = lower value. AID 1259249. 86,000 tested, 0.25% active. growth activity, negative = inhibition, % at 16 µg/mL (by protocol);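 active = mean growth activity at or below -80% and every replicate also at or below -80%; inconclusive = mean at or below -80% but some replicate above -80%; inactive = mean growth activity above -80%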
# Numbers stand for hits; – = inactive; ? = inconclusive; · = no result given.
SMILES,Pf Dd2 growth,C diff HTS
C[C@@H](NC(=O)C[C@H]1C[C@@H]2c3cc(NC(=O)CN(C)C)ccc3O[C@@H]2[C@H](CO)O1)c1ccccc1,–,–
C/C=C/c1ccc2c(c1)[C@H]1[C@H](CCN1C(=O)c1ccc(F)cc1)[C@H](CO)N2,-89,–
C[C@@H]1CN([C@H](C)CO)S(=O)(=O)c2ccc(/C=C/c3ccccc3)cc2O[C@H]1CN(C)Cc1ccc(C(=O)O)cc1,–,-98
COc1ccc(S(=O)(=O)N(C)C[C@H]2OCCCC[C@@H](C)Oc3ccc(NC(=O)CCC(F)(F)F)cc3C(=O)N([C@H](C)CO)C[C@@H]2C)cc1,–,–
C[C@@H]1CN([C@H](C)CO)C(=O)c2cc(NS(=O)(=O)c3ccccc3)ccc2O[C@@H]1CN(C)S(C)(=O)=O,–,–
C[C@@H]1CN([C@@H](C)CO)C(=O)c2cccc(NC(=O)c3cnccn3)c2O[C@H]1CN(C)S(=O)(=O)c1ccccc1,–,·
COc1cccc(NC(=O)N(C)C[C@H]2Oc3cc(C#Cc4ccccc4)ccc3S(=O)(=O)N([C@@H](C)CO)C[C@H]2C)c1,?,–
COc1cccc(C(=O)Nc2ccc3c(c2)OC[C@H](C)N(C(=O)C2CCCC2)C[C@H](C)[C@@H](OC)CN(C)C3=O)c1,–,–
O=C(C[C@@H]1CC[C@@H]2[C@H](COC[C@H](O)CN2C(=O)Nc2ccc3c(c2)OCO3)O1)N1CCN(c2ccccc2)CC1,–,–
COCC(=O)N1CC2(C1)CN(Cc1cccc(Cl)c1)[C@@H](CO)c1[nH]c3cc(OC)ccc3c12,-92.5,–
C[C@@H]1CCCCO[C@@H](CN(C)S(=O)(=O)c2ccccc2)[C@H](C)CN([C@@H](C)CO)C(=O)c2cc(N(C)C)ccc2O1,–,–
C[C@H](CO)N1C[C@H](C)[C@H](CN(C)S(=O)(=O)c2ccc(F)cc2)Oc2ncc(C#CC3CCCCC3)cc2C1=O,–,–
O=C(C1CCCCC1)N1CC2(C1)[C@H](c1ccccc1)[C@H](CO)N2Cc1cncnc1,–,–
CC(C)NC(=O)Nc1cccc2c1O[C@@H](CN(C)CC1CCCCC1)[C@@H](C)CN([C@H](C)CO)C2=O,–,–
O=C(Cc1ccccc1)N1CC[C@H]2[C@H](CO)Nc3ccc(C#Cc4cccc(F)c4)cc3[C@H]21,–,–
C[C@@H]1CCCCO[C@H](CN(C)S(=O)(=O)c2ccc(F)cc2)[C@@H](C)CN([C@@H](C)CO)C(=O)c2cc(NC(=O)c3ccccc3)ccc2O1,-84,–
O=C(C[C@H]1CC[C@@H]2[C@H](COC[C@@H](O)CN2C(=O)Nc2ccc(Cl)c(Cl)c2)O1)NC1CCC1,·,–
COc1ccc(C#Cc2ccc3c(c2)[C@@H]2[C@@H](CCN2C(=O)c2ccccc2F)[C@H](CO)N3)cc1,–,–
COc1ccc2c3c(n(C)c2c1)[C@H](CO)N(C(=O)C1CC1)CC31CCN(C)CC1,-85.9,–
C[C@@H]1CN([C@@H](C)CO)C(=O)c2cccc(NC(=O)CCCCCC(=O)Nc3ccccc3N)c2O[C@H]1CN(C)CC1CCCCC1,-89,–
Cc1ccccc1S(=O)(=O)N1[C@H](C#N)[C@@H](c2ccc(C#CC3CC3)cc2)[C@@H]1CO,-84.7,–
C[C@H](CO)N1C[C@H](C)[C@H](CN(C)C(=O)Cc2ccncc2)Oc2cc(C#CC3CCCCC3)ccc2S1(=O)=O,-86.0,·
C[C@@H]1CN([C@@H](C)CO)C(=O)Cc2cc(NC(=O)C3CCCCC3)ccc2O[C@H]1CN(C)C(=O)Nc1cccc2ccccc12,–,–
CC(=O)N(C)C[C@@H]1Oc2cc(-c3ccc(C#N)cc3)ccc2S(=O)(=O)N([C@H](C)CO)C[C@H]1C,–,–
C[C@@H]1CN([C@@H](C)CO)C(=O)c2cc(NC(=O)Nc3ccccc3)ccc2O[C@@H](C)CCCCO[C@@H]1CN(C)Cc1ccncc1,–,–
SMILES,Pf Dd2 growth,C diff HTS
COc1ccccc1NC(=O)N(C)C[C@H]1OCc2ccccc2-c2c(n(C)c3ccccc23)C(=O)N([C@H](C)CO)C[C@H]1C,–,·
Cc1ccc(S(=O)(=O)N(C)C[C@H]2OCCCC[C@H](C)Oc3ccc(NC(=O)Nc4ccc(F)cc4)cc3C(=O)N([C@@H](C)CO)C[C@@H]2C)cc1,–,·
CC(C)CC#Cc1ccc([C@H]2[C@@H](CO)N3CCCCN(C(=O)Nc4ccccc4)C[C@H]23)cc1,–,-87
CN1C(=O)c2cc(NC(=O)C3CC3)ccc2OC[C@@H]2O[C@@H](CC(=O)NCCc3ccncc3)CC[C@H]21,–,–
C[C@H](CO)N1C[C@H](C)[C@@H](CN(C)Cc2ccc(C(=O)Nc3ccccc3N)cc2)Oc2c(NC(=O)Nc3ccccc3)cccc2C1=O,-86.0,–
Cc1ccc(S(=O)(=O)N(C)C[C@@H]2OCCCC[C@@H](C)Oc3ccc(NC(=O)NC4CCCCC4)cc3C(=O)N([C@@H](C)CO)C[C@H]2C)cc1,–,–
CO[C@H]1CN(C)C(=O)c2ccc(NC(=O)CC(F)(F)F)cc2OC[C@@H](C)N(CC2CC2)C[C@H]1C,-85.7,–
C[C@H]1CN([C@@H](C)CO)C(=O)c2c(c3ccccc3n2C)-c2ccccc2CO[C@@H]1CN(C)C(=O)c1ccccc1,–,·
C[C@@H]1CN([C@H](C)CO)S(=O)(=O)c2ccc(-c3ccc(C(=O)N(C)C)cc3)cc2O[C@@H]1CN(C)C(=O)C1CCC1,–,–
C[C@H](CO)N1C[C@H](C)[C@@H](CN(C)Cc2ccc(C(=O)O)cc2)Oc2cc(/C=C/c3ccccc3)ccc2S1(=O)=O,–,–
C[C@@H]1CN([C@H](C)CO)C(=O)c2cccc(NC(=O)c3cnccn3)c2O[C@H]1CN(C)Cc1ccc(C(=O)Nc2ccccc2N)cc1,-90.9,–
CO[C@@H]1CN(C)C(=O)c2ccc(NC(C)=O)cc2OC[C@H](C)N(C(=O)CC2CC2)C[C@@H]1C,–,·
C[C@@H]1CN([C@@H](C)CO)C(=O)c2cc(C#Cc3cccc(F)c3)cnc2O[C@H]1CN(C)C(=O)c1ccccc1F,–,–
O=C(c1cccc(F)c1)N1CC[C@H]2[C@H](CO)Nc3ccc(C#Cc4ccccc4)cc3[C@H]21,–,–
COc1ccccc1CN1C[C@@H]2N[C@H](C1)C2c1ccc(/C=C/c2ccccc2)cc1 (stereo partly drawn),–,-90.2
O=C(Nc1cccc(F)c1)N1CCCCN2[C@H](C1)[C@H](c1ccc(C#Cc3ccccc3)cc1)[C@@H]2CO,–,–
C[C@@H]1CCCCO[C@H](CN(C)S(=O)(=O)c2ccc(Cl)cc2)[C@@H](C)CN([C@@H](C)CO)C(=O)c2cc(NC(=O)Nc3ccc(C(F)(F)F)cc3)ccc2O1,-88,–
Cc1ccc(S(=O)(=O)N(C)C[C@@H]2OCCCC[C@@H](C)Oc3ccc(NC(=O)c4ccccc4)cc3C(=O)N([C@@H](C)CO)C[C@H]2C)cc1,-81,·
COc1ccccc1C(=O)Nc1ccc2c(c1)C(=O)N(C)C[C@H](OC)[C@@H](C)CN(C)[C@@H](C)CO2,–,–
